# Bioassay records: PubChem BioAssay, National Center for Advancing Translational Sciences (NCATS)
# HCMV antiviral: human cytomegalovirus inhibition. HFF cells, HCMV-luciferase reporter, 72 h; stronger effect = lower value. activity change, negative = inhibition, % at 57.5 µM. actives 4.5% (n = 410,000); in the data active means activity change below about -60%; inconclusive means no clear call, values can overlap the other calls; inactive means above about -39%
#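 Inhibition of viral replication was scored as loss of reporter luminescence in HFFs infected with HCMV-luciferase (MOI 1 PFU/cell) for 72 h; compounds tested at 2 doses, normalized to buffer and Salinomycin controls.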
# VACV mCherry inh: vaccinia inhibition (mCherry reporter); Vaccinia virus mCherry reporter infection, fluorescence; Potency, µM (titrated, usually from 36.5 µM), for the others: at the highest dose activity change, negative = inhibition, most hits filed as inhibitors; actives 0.63% (n = 310,000); calls by dose curve; tested in A549 cells; further: potency means the concentration at half of the fitted maximal effect; nearly all actives have a fitted effect of over 35% in size
# Lassa entry inh: Lassa virus entry inhibition | actives 1.2% (n = 300,000) | Potency, µM (doses to about 37.9 µM), for inactives: at the top dose activity change, negative = inhibition, actives largely listed as inhibitors | AID 540256 | Lassa virus pseudotype entry inhibition, cell reporter; calls by dose curve; tested in HEK293 cells; further: potency means the concentration at half of the fitted maximal effect; nearly all actives have a fitted effect of over 50% in size
# Vaccinia Venus: vaccinia inhibition (Venus reporter). Vaccinia virus Venus reporter expression, fluorescence. Potency, µM (series often up to 36.5 µM), inactives show top-dose activity change, negative = inhibition, hits mostly inhibitors. actives 0.46% (n = 330,000); calls by dose curve; tested in A549 cells; further: potency means the concentration at half of the fitted maximal effect; nearly all actives have a fitted effect of over 30% in size
# Marburg entry inh: blocks Marburg virus binding to or entry into cells; Marburg virus pseudotyped entry inhibition, cell reporter; Potency, µM (top dose mostly 37.8 µM), for inactives: top-dose activity change, negative = inhibition, hits mostly inhibitors; actives 1.8% (n = 300,000); AID 540276; calls by dose curve; tested in HEK293 cells; further: potency means the concentration at half of the fitted maximal effect
# FMDV inh: blocks foot and mouth disease virus | FMDV antiviral cell-based qHTS | actives 1.2% (n = 410,000) | Potency, µM (highest dose often 57.9 µM), without a hit: top-dose activity change, negative = inhibition, actives largely listed as inhibitors; calls by dose curve; tested in HEK293T cells; further: read-out not given here; potency means the concentration at half of the fitted maximal effect; nearly all actives have a fitted effect of over 45% in size
# An asterisk follows results filed as active; i = inactive; ? = inconclusive; . = no result given; + = active, no number; ! = not active in a repeat; [ ] = another dose, or the depositor's remark. Sampled rows, rich in hits. Any-hit rate of the full collection: about 6.5%. On the % scale 0 is the no-effect control and ±100 the full control effect.
SMILES,HCMV antiviral,VACV mCherry inh,Lassa entry inh,Vaccinia Venus,Marburg entry inh,FMDV inh
COc1ccc(OCCCn2c(CCNC(=O)C3CCCCC3)nc3ccccc32)cc1,.,-29.7%,.,-25.2%,.,.
COc1ccc2c(c1)-c1nc(-n3ncc(C(=O)N(C)CC4CCCN(C)C4)c3C)ncc1CC2 (configuration not stated),.,-14.9%,.,-2.4%,.,-16.8%
COc1ccc(NC(=O)c2cc(-c3ccccn3)nc3ccccc23)cc1S(=O)(=O)N(C)C,-11.1,-1.1%,?,-12.6%,15.8µM*,?
Cc1ccc(N2CC(C(=O)Nc3nccs3)CC2=O)cc1Cl (configuration not stated),-91.2*,.,-2.1%,.,3.9%,11.3%
S=C(NCCc1ccccn1)Nc1ccc(Cl)cc1,-77.9*,-23.2%,8.9%,-7.6%,?,90.9%
CCOC(=O)c1c(-c2ccc(OC)cc2)csc1NC(=O)CSc1ncnc2sccc12,-71.0*,.,-7.3%,.,-33.8%,?
O=C1CC(C(=O)Nc2ccc(F)cc2)n2cnnc2N1 (configuration not stated),-71.2*,2.9%,-9.5%,-10.7%,4.0%[46.1 µM],-7.5%
CCc1ccc(NC(=O)CSc2nc(NS(=O)(=O)c3ccccc3)cc(=O)[nH]2)cc1,28.9,8.91µM*,?,-2.9%,3.16µM*,-1.5%
O=C(NC1CCN(Cc2ccccc2)CC1)c1ccccc1OCc1ccccc1Cl,-62.7*,-2.5%,10µM*,-15.2%,?,-29.2%
COc1cc(-c2nc3ccc(C)cn3c2NCc2ccccc2)ccc1SC1CCCCC1,0.9,-21.3%,.,-29.2%,.,?
O=C(/C=C/c1ccccc1)NC(NC(=S)Nc1cc(Cl)ccc1Cl)C(Cl)(Cl)Cl (configuration not stated),-1.6,10µM*,?,?,?,-12.0%
Cc1ccccc1Nc1oc(-c2ccccc2)nc1-c1ccc(C(F)(F)F)cc1,.,.,?,.,16.6%[14.2 µM],.
CCOc1cc(CNCC2CCCO2)cc(Br)c1OCC(N)=O (configuration not stated),-69.1*,.,1.3%,.,?,-17.0%
O=C(c1ccccc1Br)N1CCCC(c2nc(-c3cccs3)no2)C1 (configuration not stated),-89.1*,.,.,.,.,-5.0%
C[C@@H]1CC[C@H]2C(=O)O[C@@H](COc3ccc(C(C)(C)C)cc3)CN2[C@@H]1c1ccc(Br)cc1,.,.,-4.5%[14.3 µM],.,?,.
COC(=O)CC=C[C@@H](C)[C@@H](C=NOC[C@@H](O)COCc1ccco1)NS(=O)(=O)c1ccc(C)cc1,.,.,.,.,20.9%[14.2 µM],.
COc1cccc(CN2CCc3ccc(NC(=O)CCc4ccc(C)cc4)cc3C2)c1O,-60.6*,.,.,.,.,?
COc1cccc(C(=O)Nc2nc(-c3ccc(S(=O)(=O)N4CCOCC4)cc3)cs2)c1,-87.5*,-25.4%,11.2µM*,-26.5%,?,?
O=C1CC(=O)OC(c2ccc([N+](=O)[O-])cc2)O1,.,12.6µM*,.,12.6µM*,.,10µM*
CC(=NNC(=S)N1CCCCC1)c1cccc(C)n1,-22.6,0.316µM*,?,?,?,13.8%
CCOC(=O)C1=C(C)NC(=O)NC1c1ccc(-c2ccccc2F)o1 (configuration not stated),-61.4*,-20.3%,?,-16.9%,-10.8%,?
O=C(Nc1sc2c(c1C(=O)O)CCC2)c1ccccc1,84.2,.,?,.,7.3µM*,22.2%
O=C(CCn1cnc(-c2ccccc2)c1-c1ccccc1)N/N=C/c1ccccc1O,?,.,23.1µM*,.,?,-6.8%
Cc1ccc(C(=O)Nc2ccccc2C(=O)O)cc1S(=O)(=O)N1CCCCCC1,-25.3,-9.9%,?,-12.0%,.,-12.4%
Cc1c(C(=O)N(C)Cc2ccccc2)sc2nc(-c3ccc(F)cc3)cn12,-82.0*,?,?,?,.,2.4%
SMILES,HCMV antiviral,VACV mCherry inh,Lassa entry inh,Vaccinia Venus,Marburg entry inh,FMDV inh
COc1ccc(OC)c(/C=C2\Cc3ccccc3C2=O)c1,.,-25.4%,.,-9.1%,.,.
COC(=O)[C@H](Cc1ccccc1)NS(=O)(=O)N[C@@H](Cc1ccccc1)C(=O)OC,-62.2*,i,.,0.1%,.,18.6%
COc1ccc(NC(=O)CSc2nnc3c(n2)[nH]c2ccc(S(=O)(=O)N(C)C)cc23)c(OC)c1,.,-20.2%,.,-20.1%,.,.
Cc1c(C=O)c(=O)n(-c2ccccc2)n1C,26.1,.,-5.4%,.,3.5%,-8.6%
CCCN1CNc2c(c(=O)[nH]c(=S)n2CCc2cc(OC)ccc2OC)C1,.,-10.7%,.,-6.0%,.,.
COc1cc(/C=C2/SC(=Nc3ccc(O)cc3)NC2=O)cc(OC)c1O,27.5,i,?,107.4%,?,-9.7%
COc1ccc(Nc2c3c(nc4nncn24)CCC3)cc1Cl,-23.0,i,?,?,-28.2%[46.1 µM],-26.7%
Cc1cc(C)c(NS(=O)(=O)c2ccc3c(c2)oc(=O)n3C)c(C)c1,?,-5.1%,.,-12.3%,.,-8.9%
Cc1ccc(CS(=O)(=O)c2ccc(C(=O)N3CCN(c4ccccn4)CC3)cc2[N+](=O)[O-])cc1,-91.4*,-28.8%,-24.0%,-21.1%,?,15.8µM*
Nc1nc(NCc2ccccc2Cl)c2[nH]cnc2n1,.,-24.2%,.,-24.4%,.,.
Cc1ccc2nc(SCC(=O)Nc3cc(C(F)(F)F)ccc3N3CCOCC3)[nH]c2c1,-88.8*,.,?,?,?,?
CCc1nn(CC(=O)NCCCN2CCOCC2)c(=O)c2cc3cc(F)ccc3n12,+,-7.4%,15.7%[46.1 µM],-8.1%,6.5%[46.1 µM],3.8%
CCC12C=C(C=Cc3ccccc3)C(CC)(C1)C(c1ccccc1)CC2=O (configuration not stated),.,.,.,.,13.1%[14.2 µM],.
CC(C)C[C@H]1CN([C@@H](CC(C)C)CN2CCCC2CN2C(=S)NC[C@@H]2Cc2ccc(O)cc2)C(=S)N1CCc1ccccc1 (some centres not stated),-80.2*,-17.5%,.,-13.1%,.,-20.4%
Cc1cccc(C)c1N=CN1c2ccccc2-n2cccc2C1c1ccc([N+](=O)[O-])cc1 (configuration not stated),-6.2,.,.,.,.,.
C[C@H](CO)N1C[C@H](C)[C@@H](CN(C)S(=O)(=O)c2ccc(F)cc2)Oc2ccc(NS(=O)(=O)c3ccc(F)cc3)cc2C1=O,?,i,.,-4.0%,.,-15.3%
Cc1ccc(C(=O)c2oc3ccccc3c2NC(=O)c2cc(-c3cc(C)ccc3O)n[nH]2)cc1,-62.7*,-11.2%[7.34 µM],.,-14.4%[7.34 µM],.,-15.3%
CN(C)C1CCN(Cc2cc(COCc3ccccc3)c3cccnc3c2O)C1 (configuration not stated),.,.,.,.,.,-21.2%
